# Experimental data: PubChem BioAssay (NCI)
# The panel holds about 79,000 compounds, 15% with a hit somewhere; the sample as a whole holds those more often. A number with no mark means an inactive call. Activity calls are given as the source filed them. No stated cut-off is given here; in the data, active means growth inhibition above about 70%; inactive means the rest.
# How the values were obtained:
# [1] = NCI Yeast Anticancer Drug Screen. Data for the rad50 strain (AID 155);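 further: 0% = growth of vehicle-only cultures of the same strain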; settings: S. cerevisiae rad50 strain growth inhibition; at 50.0 µM; hits give high values
# How it was run: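 Inhibition values express reduced yeast growth in compound-treated cultures relative to vehicle-treated controls.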
# [2] = NCI Yeast Anticancer Drug Screen. Data for the mec2-1 strain (AID 157); settings: S. cerevisiae mec2-1 strain, at 50.0 µM, hits give high values
# How it was run: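 Using mec2-1 yeast: add compound, measure growth, express inhibition versus vehicle-treated cultures.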
# [3] = NCI Yeast Anticancer Drug Screen. Data for the sgs1 mgt1 strain (AID 161);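 further: 0% = growth of cultures given vehicle only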; settings: S. cerevisiae sgs1 mgt1 strain, at 50.0 µM, hits give high values
# How it was run: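 This yeast growth screen uses a strain with defined DNA-repair lesions; compound-treated growth is compared with vehicle-treated growth.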
# [4] = NCI Yeast Anticancer Drug Screen. Data for the cln2 rad14 strain (AID 165);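 further: 0% = growth equal to vehicle treated cultures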; settings: S. cerevisiae cln2 rad14 strain, at 50.0 µM, hits give high values
# How it was run: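 Yeast strain cln2 rad14, bearing defects in cell cycle control and DNA repair, serves as the test system; values reflect growth inhibition compared with vehicle.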
# [5] = NCI Yeast Anticancer Drug Screen. Data for the bub3 strain (AID 167); settings: S. cerevisiae bub3 mutant strain, at 50.0 µM, hits give high values
# How it was run: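 Steps: expose the mutant yeast strain to compound; grow alongside vehicle-treated cultures; measure growth; express inhibition against the vehicle cultures.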
# [6] = NCI Yeast Anticancer Drug Screen. Data for the mlh1 rad18 strain (AID 175); settings: S. cerevisiae mlh1 rad18 strain growth inhibition; at 50.0 µM; hits give high values
# How it was run: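 Steps: expose repair-defective yeast to compound; measure growth; express inhibition against vehicle-treated controls.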
Structure (SMILES),growth inhibition [1],growth inhibition [2],growth inhibition [3],growth inhibition [4],growth inhibition [5],growth inhibition [6]
O=c1[nH]c(=O)n(C2OC(CO)C(O)C2O)cc1Oc1ccccc1 (configuration not stated),7.8%,2.9%,4.2%,12.4%,-0.4%,-13.8%
CC/C(CCC(=O)OC)=N/Nc1ccc([N+](=O)[O-])cc1[N+](=O)[O-],4.05%,7.25%,6.9%,-22.6%,-5.9%,-10.6%
CN(C)c1cc2ccccc2oc1=O,5.3%,-0.75%,-2%,-5.75%,9%,6.45%
C[N+](C)([O-])CCNC(=O)c1cccc2cc3ccccc3nc12,-9.8%,-8.9%,-23.5%,4.3%,10.2%,-46%
Cc1ccc(N=C(Nc2ccc(C)cc2)C(c2ccccc2)c2ccccc2)cc1,12%,-1.85%,5.9%,7.65%,6.5%,30.6%
CCCCCCCCCCCCC(CC)(C(=O)OCC)C(=O)OCC,-1.6%,-0.6%,13%,-59.5%,1.15%,-2%
O=C(O)/C=C/C(=O)Nc1cccc(C(F)(F)F)c1,-3.5%,0.35%,-17.5%,-6.85%,-15.7%,-9.7%
Cc1cccc(C2=N/C(=C\c3ccccc3)C(=O)O2)c1,7.15%,7.5%,18.8%,10.8%,5.75%,5.35%
O=[N+]([O-])c1ccc(-c2nnn(Cc3ccco3)c2N2CCCCC2)cc1,69.6%,70.7% (active),91.2% (active),84.2% (active),95.7% (active),81.3% (active)
CC1OC(OC2C(O)C(OCCc3ccc(O)c(O)c3)OC(CO)C2OC(=O)/C=C/c2ccc(O)c(O)c2)C(O)C(O)C1O (configuration not stated),4.75%,-9.8%,-3%,8.25%,-2.7%,20.8%
Cc1cc(C)nc(NS(=O)(=O)c2ccc(Nc3c4ccccc4nc4c(C(=O)Nc5ccc(S(=O)(=O)N=C(N)N)cc5)cccc34)cc2)n1,24.1%,35.8%,30.9%,35.2%,19.6%,44.1%
COC(=O)Oc1ccccc1C(=O)O,-25.2%,-22.6%,-15.6%,0.2%,-24.6%,-5.55%
CCN1CC(C(=O)NC(C)C(=O)O)Cc2ccccc21 (configuration not stated),7.2%,-1.25%,9.15%,-31%,1.45%,-8%
C1=Cc2ccccc2/C1=C\C=C\c1ccccc1,19.1%,8.75%,-2.35%,-11.4%,2.8%,18.1%
COC(=O)Nc1c2c(nc3ccccc13)-c1ccccc1C(C)(C)C2OC (configuration not stated),49.5%,12.6%,58.1%,-7.7%,84% (active),67%
Cc1cc(O)c(C=NC(=S)c2ccccc2)c(=O)o1,-14.1%,-32%,10.2%,5.3%,4.55%,-40.4%
CC(O)C(NC(=O)Nc1ncnc2nc[nH]c12)C(=O)O (configuration not stated),8.8%,4.3%,-2%,7.75%,-14.2%,16.9%
CN(C)CCNS(=O)(=O)N(C)C,-25.1%,-25.1%,-24.4%,7.45%,-51.8%,8.45%
CCC(C)(O)C#CC(C)(O)CC (configuration not stated),-0.1%,-0.95%,11.8%,-63%,9.8%,-40.8%
Nc1cc(C(=O)O)ccc1Cl,-9.7%,-8.1%,-18.9%,-88.8%,-12.2%,-5.4%
O=c1[nH]c(=O)n(COCc2ccccc2)c2ccc(Br)cc12,-7.55%,-9.5%,-2.75%,-20.4%,-6.95%,-61.5%

Structure (SMILES),growth inhibition [1],growth inhibition [2],growth inhibition [3],growth inhibition [4],growth inhibition [5],growth inhibition [6]
CNn1c(-c2ccc(C)cc2)n[nH]c1=O,8.95%,0.25%,-5.95%,4.15%,18.7%,19.9%
O=C(O)C1NCCC1Oc1ccccc1 (configuration not stated),-3.9%,-3.7%,-16%,-12.8%,-1.5%,2.65%
CCOc1ccc(NC(=O)/C(CC(=O)c2sc(Nc3ccc(C)cc3)nc2C)=N\NC(N)=S)cc1,-33.3%,3.15%,8.95%,-49.6%,-11.4%,-35.5%
CC(=S)N=Cc1c(C)[nH]n(-c2ccccc2)c1=O,-49.4%,-29.8%,-41.4%,19.6%,-57.7%,-31.9%
CC(C)CC(NC(=O)CN1C(=O)c2ccccc2C1=O)C(=O)O (configuration not stated),-10.3%,-41.6%,7.4%,3.2%,-17%,-24.1%
CSc1nc(C)c(Br)c(=O)n1C1OC(COC(C)=O)C(OC(C)=O)C(OC(C)=O)C1OC(C)=O (configuration not stated),-1.2%,-7.5%,-13.1%,22.2%,-19.9%,1.35%
COc1ccc(CCN(C)C2c3ccccc3C=Cc3ccccc32)cc1OC,30.5%,2.4%,3.35%,-16.2%,-1.85%,8.65%
O=C1C=C(N2CCCC2)CC1,18.2%,3.1%,-0.2%,-43%,-17.1%,6.25%
NC(=O)NCP(=O)(CNC(N)=O)CNC(N)=O,-20%,-7.3%,-4.25%,-20.4%,32.8%,4.95%
CN1c2ccccc2Oc2ccc3ccccc3c21,13.8%,-24.6%,0.95%,-4.3%,-8.2%,12.8%
CCCCCCCCC1CCC(=O)O1 (configuration not stated),19.8%,1.8%,16.7%,7.45%,7.25%,9%
O=C(NCCCCC(Br)C(=O)O)c1ccccc1 (configuration not stated),-30%,-5.5%,-33.4%,-53.2%,-1.55%,-34.9%
CCCCCCCCCCCCOP(=O)(O)OP(=O)(O)OCC1OC(n2cc(C)c(=O)[nH]c2=O)CC1O (configuration not stated),35.4%,13.9%,47%,14.7%,14.4%,7.55%
c1ccc(C[S][Sn]([c]2ccccc2)([c]2ccccc2)[c]2ccccc2)cc1,97.5% (active),96.2% (active),97% (active),94.4% (active),97% (active),93% (active)
OC(c1ccccc1)c1c(-c2ccccc2)[nH]c(-c2ccccc2)c1C(O)c1ccccc1 (configuration not stated),1%,14.8%,-6.5%,22.2%,-23.3%,-6.9%
C/C=C(/C)C(=O)O[C@H]1CC[N+]2([O-])CC=C(COC(=O)[C@@](O)([C@H](C)OC)C(C)(C)O)[C@H]12 (some centres not stated),-13.1%,-5.1%,-3.45%,7.5%,6.75%,12.5%
CCOCCn1c(=O)cc(C)c2ccccc21,-20.3%,1.6%,-16.8%,-41.3%,14.2%,-13.7%
N/N=C1/C(=N/O)CCc2nonc21,6.15%,6.5%,3.5%,-8.3%,-7.45%,-27.1%
CCOc1ccccc1/C=C1\CCc2ccccc2C1=O,21.6%,34.8%,42.7%,0.4%,49.9%,23%
CC(c1ccccc1)N1COc2cc3c(cc2C1)OCN(C(C)c1ccccc1)C3 (configuration not stated),-21.2%,-2.95%,-29.8%,-11.8%,-6.8%,-17.4%
C=CCNC(=S)N(C)Cc1ccccc1Cl,-7.2%,35.5%,34.8%,-25.9%,36.4%,33.6%
